Screening data: PubChem, several laboratories
Compounds with a hit are over-represented: about 2.8% of the library has one in this group of screens.
IDE act – human IDE activators in live cells, primary screen, fluorescence polarization, HEK cells, FAbeta-B substrate. Insulin-degrading enzyme (Homo sapiens), P14735. FAbeta-B cleavage; 0% vehicle, 100% cell-free pure enzyme wells. activation, % at 5.96 µM. 0.073% of 340,000 active;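 active means activation above the mean of all tested compounds plus 3 SD, set per screening campaign, cut at about 17% in these data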
PP5 primary – PP5 phosphatase inhibitors, primary screen, biochemical, fluorescence; Serine/threonine-protein phosphatase 5 (Homo sapiens), P53041; 0.18% of 320,000 active; inhibition, % at 6.7 µM; AID 1987, 2009; purified PP5c, OMFP substrate fluorescence;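 active means inhibition above the campaign's mean inhibition across all tested compounds plus 3 SD, cut at about 9.5% in these data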
IDE cell inh – human IDE inhibitors in live cells, primary screen, fluorescence polarization, HEK cells, FAbetaB substrate; FAbetaB cleavage; AID 434962, 2010; inhibition, % at 5.59 µM; 0.41% of 320,000 active; Insulin-degrading enzyme (Homo sapiens), P14735;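 active means percent inhibition above the average of all tested compounds plus 3 SD, set per screening campaign, cut at about 16% in these data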;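 further: IDE supplied by intact live HEK cells; FP after avidin binding of uncleaved biotin substrate so inhibition keeps polarization high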
PP1 counter – PP1-alpha phosphatase inhibitors, primary screen, counter-screen for PP5 inhibitor project, biochemical, fluorescence, OMFP substrate, single point; purified PP1alpha; inhibition, % at 6.7 µM; 0.9% of 320,000 active;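 active means inhibition above the mean inhibition of all tested compounds plus 3 SD, computed separately for each screening campaign, cut at about 15% in these data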
Granule exo inh – LAMP-1 surface exposure blockers, TALL-104 cells – cell-based, flow cytometry, MLPCN library, primary screen; TALL-104 LAMP-1 surface exposure; cells stimulated with thapsigargin and PMA; inhibition, % at 10 µM; 0.66% of 360,000 active;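 active means inhibition above about 55%, limit read from the data; inconclusive means no clear call, values can overlap the other calls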
SKKanGAS inh – S. pyogenes SKKanGAS growth inhibitors in kanamycin, primary screen, streptokinase expression inhibitor project, SKKanGAS strain, BacTiter-Glo luminescence | 6 h | inhibition, % at 7.5 µM | 1.3% of 300,000 active;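 active means mean replicate score, as percent of positive control median, at least 50; inconclusive means mean below 50 but one replicate at or above 50; inactive means mean and every replicate below 50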;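 further: strain carries kanamycin resistance gene driven by streptokinase promoter and grows in 40 µg/ml kanamycin; loss of luminescence reflects streptokinase promoter inhibition or plain growth inhibition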
Hits are given with their value; i = inactive; ? = inconclusive; nt = no result shown.

SMILES	IDE act	PP5 primary	IDE cell inh	PP1 counter	Granule exo inh	SKKanGAS inh
COc1cccc2c1C(=O)c1c(O)c3c(c(O)c1C2=O)C[C@@](O)(C(C)=O)C[C@@H]3O[C@H]1C[C@H](N)[C@H](O)[C@H](C)O1	19	nt	nt	nt	i	nt
C/C(=N/NC(=O)c1ccc(C(C)(C)C)cc1)c1ccccn1	i	i	i	i	i	105.7
COc1ccc2cc(C(=O)C3CCCN(Cc4cccc(C)n4)C3)ccc2c1 (centres undefined)	i	i	i	i	i	79
CC1(C)CC(=O)C2=C(C1)N(CC1CCCO1)C(=O)C2(O)C(F)(F)F (centres undefined)	i	i	i	i	80	i
O=C(C[n+]1cc(-c2ccc(Cl)cc2)n2c1CCC2)Nc1nc(-c2ccccc2)cs1	i	i	i	16	i	i
C/C(=N\NC(=O)c1ccc(Cl)c(Cl)c1)c1ccccn1	i	nt	nt	nt	i	91.9
O=C(C[n+]1cc(-c2ccc(F)cc2)n2c1CCC2)Nc1nc(-c2ccccc2)cs1	i	i	i	i	i	i
Cc1cc(C)cc(NC(=S)N2CC(C)OC(C)C2)c1 (centres undefined)	i	nt	nt	nt	i	nt
CC12CCC(c3c(C(=O)N4CCOCC4)nn(-c4ccccc4)c31)C2(C)C (centres undefined)	i	i	i	i	i	i
COc1ccccc1CNS(=O)(=O)c1ccc(Cl)s1	i	i	i	i	i	i
CC1CCN(c2nc(-c3cccnc3)nc3scc(-c4ccccc4)c23)CC1	i	i	i	i	i	74.9
COc1ccccc1/C=C/C(=O)OCC(=O)Nc1c(C)nn(-c2ccccc2)c1C	i	i	i	i	i	nt
Cc1cccc(CS(=O)(=O)c2nnc([C@H](Cc3ccccc3)NC(=O)OC(C)(C)C)o2)c1	i	i	i	i	i	79
COc1ccccc1CN1CC(C(=O)NCc2ncccc2C)CCC1=O (centres undefined)	i	i	i	i	i	51
O=C1c2ccccc2C(=O)c2c(Nc3ccc(CCO)cc3)ccc(O)c21	i	i	i	i	i	83
S=C1NC(c2cccs2)=CC(c2ccc(Br)cc2)N1 (centres undefined)	i	i	16.6	i	i	i
COc1ccc(/C=C2\Sc3ccc(C(=O)NC4CC4)cc3N(C)C2=O)cc1OC	i	i	i	i	i	70
CN1C(=O)c2ccc(N3CCCC3)cc2C1=O	i	i	i	i	i	i
Cc1nc2ccc(NS(=O)(=O)c3cccc([N+](=O)[O-])c3)cc2s1	i	nt	i	nt	i	nt
CC1CCN(c2ccccc2NC(=S)NC(=O)C(C)(C)C)CC1	i	i	i	i	i	58
O=C(NCCc1ccccc1)C1CCC(CNS(=O)(=O)c2ccccc2)CC1 (centres undefined)	i	i	i	16	i	i
CC1CCN(c2nc3ccc(C(=O)NCCCN4CCCCC4C)cc3s2)CC1 (centres undefined)	i	i	i	i	i	i
Cn1c2ccccc2c(=O)c2ccc(C#CC3(O)CCCCC3)cc21	i	i	i	i	i	63
CC1CC(C)CN(S(=O)(=O)CCNC(=O)c2ccc3c(c2)OCO3)C1 (centres undefined)	i	i	i	i	i	i
CC(C)COCc1ccc(O)c2ncccc12	i	i	i	i	i	83
SMILES	IDE act	PP5 primary	IDE cell inh	PP1 counter	Granule exo inh	SKKanGAS inh
COC(=O)C(C(=O)OC)c1ncccc1[N+](=O)[O-]	18	i	i	i	i	i
CCOC(=O)/C(=N\Nc1ccc(Cl)cc1)c1csc(Nc2ccccc2)n1	i	i	i	i	i	73
Cn1nc(-c2ccccc2)c(CSc2ccccc2Cl)c1Cl	i	i	i	i	i	75
Cc1ccc(NC(=O)CSC(C)C(=O)OCC(=O)N2CCN(C(=O)c3ccco3)CC2)cc1 (centres undefined)	i	i	i	i	i	i
CCOc1ccc(C2CC(c3ccc(F)cc3)n3ncnc3N2)cc1 (centres undefined)	i	i	i	i	i	i
O=C(NN=C(c1ccccc1)c1ccccn1)c1ccccc1	i	nt	i	nt	i	nt
COc1ccc(S(=O)(=O)NC2CCCCCC2)cc1C(N)=O	i	i	i	i	i	i
OCCCNc1ncnc2c1[nH]c1ccccc12	i	i	i	i	i	i
Cn1c(/C=N/Nc2nc3ccccc3[nH]2)nc2ccccc21	i	i	i	i	i	i
O=C(COC(=O)C1CSC2(c3ccc(F)cc3)CCC(=O)N12)NC(=O)NC1CCCC1 (centres undefined)	i	i	i	i	i	i
CCOC(=O)c1cnn(-c2nc(-c3ccccc3)cs2)c1C(F)(F)F	i	i	i	i	i	70.7
CCOC(=O)c1ccc(Oc2coc3cc(O)ccc3c2=O)cc1	i	i	i	i	i	i
C#CCOCCOCCOCCNc1nc(N2CCN(C(=O)[C@H](CCCCN)n3cc(CC(C)O)nn3)CC2)nc(N2CCN(C(=O)[C@H](Cc3ccc(O)cc3)n3cc(CCO)nn3)CC2)n1 (some centres undefined)	i	nt	nt	nt	i	nt
Cc1cc(C)n(-c2nc(SCC(=O)O)c3c4c(sc3n2)COC(C)(C)C4)n1	i	i	i	i	i	70
O=C1Nc2ccccc2-n2nnnc2C1N1CCN(C(=O)C2CCCO2)CC1 (centres undefined)	nt	nt	nt	nt	i	nt
CC1=CC(=O)C=CC1=Nc1ccc(N(C)C)cc1	nt	nt	nt	nt	84	nt
O=[N+]([O-])c1ccc(O)c(/C=N/Nc2nc3ccccc3[nH]2)c1	i	i	i	i	i	71
CC1(C)CC(=O)C2=C(C1)N(CC1CCCO1)C(=O)NC2(C(F)(F)F)C(F)(F)F (centres undefined)	i	i	i	i	i	i
Cc1c(NCc2cc(Cl)cc(Cl)c2O)c(=O)n(-c2ccccc2)n1C	i	i	i	i	i	85.2
COc1ncccc1C(=O)N1CCCC(N2CCN(c3ccc(F)cc3)CC2)C1 (centres undefined)	i	i	i	i	i	i
COc1ccc(/C=N/NC(=O)CC(=O)NCc2cccnc2)cc1[N+](=O)[O-]	i	i	i	i	i	i
CCc1ccccc1NC(=O)C1(S(=O)(=O)c2ccc(C)cc2)CC1	i	i	i	i	i	i
c1cn2c(NC3CCCCC3)c(-c3ccc(SC4CCCCC4)cc3)nc2cn1	i	i	i	i	i	89
Cc1cccc(C(=O)NCC(=O)Nc2ccncc2)c1	i	i	i	i	i	i
Clc1cc(CSc2ccccc2)nc(-c2ccccc2)n1	i	i	i	i	i	58
Oc1c(C=Nc2cccc3cccnc23)sc2ccccc12	nt	i	49	i	nt	94
O=C(O)CC(C(=O)O)N1C(=O)/C(=C/c2ccc(-c3nc4ccccc4s3)o2)SC1=S (centres undefined)	i	i	i	i	i	i
OCCN(Cc1ccccc1)Cc1cccc(F)c1	i	i	i	i	i	i
